Test systems include NCI-H23 lung; NCI-H226 lung; NCI-H322M lung; HOP-62 NSCLC; NCI-H460 lung; HOP-92 NSCLC; NCI-H522 lung; A549/ATCC NSCLC; 786-0 renal; COLO 205 colon; DU-145 prostate; K-562 leukemia; MALME-3M melanoma; MDA-MB-231 breast; RXF 393 renal; SF-268 CNS; SF-295 CNS; SF-539 CNS; UACC-257 melanoma; M14 melanoma.
What all share (assay): NCI-60 one-dose screen, 48 h (100 = growth as untreated, 0 = no growth, -100 = all killed)
Common to all, as to settings: 10 µM unless noted

Compounds without any hit were thinned out: in the full panel of roughly 83,000, 20% have a hit.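 Negative percent growth values reflect cell death: -40 means 40% of the cells present at the start died, and -100 means all died.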 Values without a mark were called inactive. The source made the active and inactive calls. The calls were made as follows: active = growth percent below 10; inactive = the rest.

As to `COC(=O)/C=C/c1cc(OC)c2c(c1)[C@@H](C(=O)OC)[C@H](c1ccc(OC)c(OC)c1)O2`, the growth is 38.9% in the assay on NCI-H23 lung; 79.4% in the assay on NCI-H226 lung; 98.3% in the assay with NCI-H322M lung; 24.9% in the assay on HOP-62 NSCLC; 59.7% in the assay on NCI-H460 lung; 66.8% in the assay on HOP-92 NSCLC. The growth in the assay on NCI-H522 lung was 22.1%; in the assay with A549/ATCC NSCLC, 67.2%; with 786-0 renal, 37.9%; in the assay with COLO 205 colon it was 23.9%; in the assay with DU-145 prostate, 14%; in the assay on K-562 leukemia, 10.8%. Further, the growth is 44.3% in the assay on MALME-3M melanoma; 53.4% with MDA-MB-231 breast; -12.2% (active) in the assay with RXF 393 renal; 59.6% in the assay with SF-268 CNS; 18.4% with SF-295 CNS; -7.1% (active) with SF-539 CNS. Further, the growth is 44.7% in the assay on UACC-257 melanoma and 2.02% (active) in the assay on M14 melanoma.
Regarding `COc1ccc(C(C)c2cc(OC)c(OC)c(OC)c2)cc1` (stereo not given), the growth with NCI-H23 lung was 28.9%; with NCI-H226 lung it was 80.2%; with NCI-H322M lung it was 44.6%; in the assay with HOP-62 NSCLC, 35.4%; with NCI-H460 lung, 4.97% (active); in the assay on HOP-92 NSCLC, 49%. The growth in the assay with NCI-H522 lung was 9.34% (active); in the assay with A549/ATCC NSCLC, 18.6%; in the assay with 786-0 renal, 22.6%; in the assay on COLO 205 colon, -15.2% (active); in the assay with DU-145 prostate, 9.97% (active); with K-562 leukemia, 7.1% (active). For the same compound, the growth with MALME-3M melanoma was 67.5%; in the assay on MDA-MB-231 breast, 30.5%; with RXF 393 renal it was 24.7%; in the assay on SF-268 CNS, 37.5%; with SF-295 CNS, 15.6%; in the assay with SF-539 CNS, -7.56% (active). Also, the results for the growth in the assay on UACC-257 melanoma and in the assay on M14 melanoma were 53% and 7.54% (active), respectively.
Take `CCCCCCC/C=C/[C@H]1O[C@]23C(=O)C[C@@]4(C[C@@H](OC5OC(CO)C(O)C(O)C5O)C[C@@H]4[C@H]2C=C1C)OC3=O` (stereo not given in full): the growth in the assay on NCI-H23 lung is 40.8%; in the assay on NCI-H226 lung it was 65.2%; with NCI-H322M lung, 56.2%; in the assay with HOP-62 NSCLC, 17.3%; with NCI-H460 lung, 49%; in the assay with HOP-92 NSCLC, 59%. The growth was -44.7% (active) in the assay on NCI-H522 lung; 62.2% with A549/ATCC NSCLC; 5.03% (active) in the assay on 786-0 renal; 35.9% in the assay with COLO 205 colon; 39.8% in the assay with DU-145 prostate; 9.99% (active) in the assay on K-562 leukemia. Further, the growth in the assay with MALME-3M melanoma is 7.25% (active); in the assay with MDA-MB-231 breast it was 5.73% (active); in the assay with RXF 393 renal, -43.7% (active); with SF-268 CNS, 48.3%; with SF-295 CNS, 58.5%; with SF-539 CNS, -14.3% (active). The values for the growth in the assay with UACC-257 melanoma and in the assay on M14 melanoma were 29% and -12.2% (active), respectively.
For `COc1ccc(Nc2cc(NC(=O)CNc3cc(OC)c(Cl)c(OC)c3Cl)ncn2)cc1`, the growth with NCI-H23 lung was 90.2%; with NCI-H226 lung, 68.5%; with NCI-H322M lung, 88%; in the assay on HOP-62 NSCLC, 83.1%; in the assay on NCI-H460 lung, 89.3%; with HOP-92 NSCLC, 74.3%. Besides, the growth with NCI-H522 lung is 65.5%; with A549/ATCC NSCLC, 71.1%; in the assay with 786-0 renal, 88.1%; in the assay with COLO 205 colon, 89.5%; in the assay with DU-145 prostate, 98.8%; in the assay on K-562 leukemia, 74.1%. In addition, the growth is 106% with MALME-3M melanoma; 69.4% in the assay on MDA-MB-231 breast; 86.7% in the assay on RXF 393 renal; 78.3% with SF-268 CNS; 76.4% in the assay on SF-295 CNS; 82% in the assay on SF-539 CNS. Moreover, the growth was 88% with UACC-257 melanoma and 75.2% in the assay with M14 melanoma.
`COc1cc(NC(=O)COc2cc(C)nc3ccc(OC)cc23)cc(OC)c1`: the growth in the assay with NCI-H23 lung is 86.9%; with NCI-H226 lung, 87.1%; in the assay on NCI-H322M lung, 94%; in the assay on HOP-62 NSCLC, 91.3%; in the assay with NCI-H460 lung, 95%; with HOP-92 NSCLC it was 94.1%. In addition, the growth was 75% in the assay on NCI-H522 lung; 87% in the assay with A549/ATCC NSCLC; 97.1% with 786-0 renal; 69.4% in the assay with COLO 205 colon; 97.8% with DU-145 prostate; 79.1% in the assay on K-562 leukemia. Moreover, the growth in the assay with MALME-3M melanoma was 82.8%; with MDA-MB-231 breast, 80%; with RXF 393 renal, 94.2%; with SF-268 CNS, 94.5%; in the assay on SF-295 CNS, 96.8%; in the assay on SF-539 CNS, 76.1%. The growth is 82% in the assay on UACC-257 melanoma and 94.8% in the assay on M14 melanoma.
Take `COc1cc(/C=C/C(=O)/C=C/c2cc3ccc(Cl)cc3[nH]c2=O)ccc1O`: the growth in the assay with NCI-H23 lung was 61.2%; in the assay on NCI-H226 lung, 80.1%; in the assay on NCI-H322M lung, 92.2%; with HOP-62 NSCLC it was 114%; in the assay with NCI-H460 lung, 53.3%; in the assay on HOP-92 NSCLC it was 77.4%. For the same compound, the growth is 66.4% in the assay on NCI-H522 lung; 79.8% with A549/ATCC NSCLC; 30.8% in the assay with 786-0 renal; 105% in the assay with COLO 205 colon; 45.9% in the assay with DU-145 prostate; 23.2% with K-562 leukemia. Besides, the growth in the assay on MALME-3M melanoma is 101%; in the assay on MDA-MB-231 breast, 45.9%; with RXF 393 renal it was 70.9%; in the assay with SF-268 CNS, 72.2%; in the assay on SF-295 CNS, 79.7%; with SF-539 CNS, 105%. The values for the growth in the assay on UACC-257 melanoma and in the assay with M14 melanoma were 90.8% and 54.1%, respectively.
Regarding `COc1ccc(/C=C/C(=O)C(CC2CCC2)C(=O)/C=C/c2ccc(OC)c(OC)c2)cc1OC`, the growth was 3.1% (active) with NCI-H23 lung; -0.278% (active) with NCI-H226 lung; 10.6% with NCI-H322M lung; -39% (active) in the assay with HOP-62 NSCLC; -30.3% (active) in the assay with NCI-H460 lung; -5.24% (active) in the assay on HOP-92 NSCLC. The growth is -38.2% (active) in the assay on NCI-H522 lung; -47% (active) in the assay on A549/ATCC NSCLC; -44.6% (active) with 786-0 renal; -53.7% (active) in the assay with COLO 205 colon; -23% (active) with DU-145 prostate; 1.54% (active) with K-562 leukemia. Further, the growth with MALME-3M melanoma is -13.6% (active); in the assay on MDA-MB-231 breast, 6.65% (active); in the assay with RXF 393 renal, -72.5% (active); in the assay on SF-268 CNS, 2.31% (active); in the assay with SF-295 CNS, -16.6% (active); with SF-539 CNS, -38.2% (active). Further, the growth is -16.7% (active) in the assay on UACC-257 melanoma and 5.19% (active) with M14 melanoma.
Consider `COc1ccc(C2CC(c3ccc(OC)cc3O)=NN2c2ccc(S(N)(=O)=O)cc2)cc1` (stereo not given), for which the growth was 65.6% in the assay on NCI-H23 lung; 59.9% with NCI-H226 lung; 59.4% in the assay on NCI-H322M lung; 83.2% in the assay on HOP-62 NSCLC; 14% in the assay with NCI-H460 lung; 20.7% in the assay with HOP-92 NSCLC. Further, the growth is 34% in the assay on NCI-H522 lung; 21.7% in the assay with A549/ATCC NSCLC; 38.5% in the assay with 786-0 renal; 29.5% in the assay with COLO 205 colon; 61.9% in the assay on DU-145 prostate; 10.8% with K-562 leukemia. For the same compound, the growth is 121% in the assay with MALME-3M melanoma; 61.1% in the assay on MDA-MB-231 breast; 67.5% with RXF 393 renal; 50.5% with SF-268 CNS; -7.99% (active) in the assay on SF-295 CNS; 69.8% in the assay with SF-539 CNS. Also, the growth was 56.6% in the assay with UACC-257 melanoma and 34.1% in the assay on M14 melanoma.

The values above are taken from PubChem BioAssay (NCI).
